For assay [1], the target named is Cytochrome P450 2D6 (Homo sapiens) (UniProt P10635). In words: qHTS Assay for Inhibitors and Substrates of Cytochrome P450 2D6 (AID 891). Note: potency is the fitted concentration of half-maximal effect; nearly all actives have a fitted effect of over 60% in size. The essentials:
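Human CYP2D6 (5 nM) with 30 uM Luciferin-ME EGE (at Km) in 100 mM KPO4, compound preincubated 10 min, then NADPH regeneration system for 60 min at room temperature. Luciferin read by luminescence; normalized to 1.43 uM quinidine.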
A general note: qHTS replaces the single test concentration by a dilution series.

A short description of assay [2]: S16 Schwann cell PMP22 intronic element firefly luciferase assay (AID 624032). Note: nearly all actives have a fitted effect of over 30% in size. Note: potency is the fitted concentration of half-maximal effect. Put shortly:
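Rat S16 Schwann cells stably carrying a PMP22 intronic element-driven Fluc reporter were seeded overnight, then exposed to compounds for 24 h at 37 °C. Luminescence was normalized to PTC124 (positive control) and DMSO (0% activity).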

A further assay relates to 7G8. In words: qHTS profiling for inhibitors of Plasmodium falciparum proliferation (AID 504749). Note: nearly all actives have a fitted effect of over 60% in size. Note: potency is the fitted concentration of half-maximal effect. As to conditions: P. falciparum in erythrocytes, SYBR Green DNA, 72 h; series mostly up to 12.8 µM. The essentials:
(§1)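 P. falciparum-infected erythrocytes (0.3% parasitemia, 2.5% hematocrit final) were exposed to compounds for 72 h at 37 C in 5% CO2, then lysed with SYBR Green buffer overnight at room temperature; parasite DNA fluorescence was normalized to artemisinin and DMSO controls.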

For the next assay, the system named is CP194. The description is as above. The following applies: P. falciparum in erythrocytes, SYBR Green DNA, 72 h; series mostly up to 12.8 µM. The essentials: as §1
The subject of another assay is CP203. Described as above. The following applies: P. falciparum in erythrocytes, SYBR Green DNA, 72 h; series mostly up to 12.8 µM. The essentials: as §1
A further assay deals with CP215. The assay is described as above. The following applies: P. falciparum in erythrocytes, SYBR Green DNA, 72 h; series mostly up to 12.8 µM. The essentials: as §1
Another assay concerns CP268. The description is as above. As to conditions: P. falciparum in erythrocytes, SYBR Green DNA, 72 h; series mostly up to 12.8 µM. The essentials: as §1
The next assay relates to DFO2036. Described as above. The following applies: P. falciparum in erythrocytes, SYBR Green DNA, 72 h; series mostly up to 12.8 µM. Put shortly:
as §1

In assay [3] the target is Cytochrome P450 1A2 (Homo sapiens) (UniProt P05177). In words: p450-cyp1a2 (AID 410; calls by dose curve;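 note: -100% = full effect of reference inhibitor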). Put shortly: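 Human CYP1A2 (20nM) demethylated Luciferin-ME at its Km (100uM) in 100mM KPO4. After 10 min compound preincubation, NADPH regeneration ran the reaction 60 min at room temperature. Luciferin was read by luminescence, normalized to 57 uM furafylline.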
A further assay relates to CP265. In words: qHTS profiling for inhibitors of Plasmodium falciparum proliferation (AID 504749). Note: nearly all actives have a fitted effect of over 60% in size. Note: potency is the fitted concentration of half-maximal effect. The following applies: P. falciparum in erythrocytes, SYBR Green DNA, 72 h; series mostly up to 12.8 µM. The essentials:
as §1

The subject of the next assay is CP335. Described as above. As to conditions: P. falciparum in erythrocytes, SYBR Green DNA, 72 h; series mostly up to 12.8 µM. Put shortly:
as §1

The next assay has as its system P94_40. The assay is described as above. As to conditions: P. falciparum in erythrocytes, SYBR Green DNA, 72 h; series mostly up to 12.8 µM. The essentials:
as §1

In a further assay the test system is TAB109. The description is as above. As to conditions: P. falciparum in erythrocytes, SYBR Green DNA, 72 h; series mostly up to 12.8 µM. Put shortly:
as §1

Another assay deals with DIV17. The assay is described as above. As to conditions: P. falciparum in erythrocytes, SYBR Green DNA, 72 h; series mostly up to 12.8 µM. Put shortly: as §1
A further assay has as its system GB4. Described as above. The following applies: P. falciparum in erythrocytes, SYBR Green DNA, 72 h; series mostly up to 12.8 µM. Put shortly: as §1
Another assay has as its system PC26. The assay is described as above. The following applies: P. falciparum in erythrocytes, SYBR Green DNA, 72 h; series mostly up to 12.8 µM. The essentials: as §1
Assay [4] addresses Cytochrome P450 2C9 (Homo sapiens) (UniProt P11712). In words: qHTS Assay for Inhibitors and Substrates of Cytochrome P450 2C9 (AID 883). Note: potency is the fitted concentration of half-maximal effect; nearly all actives have a fitted effect of over 60% in size. The essentials:
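A luminogenic readout tracked human CYP2C9 (10nM) converting deoxyluciferin (100uM, at KM) in 25mM KPO4 during 60 min at 37C with regenerated NADPH. Values normalized to 57uM sulphaphenazole as complete inhibition.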

Assay [5] in a line: qHTS Assay for Identification of Small Molecule Agonists for Hypoxia Response Element Signaling Pathway (AID 914; active = well fitted activation curve with a large enough effect in the signal ratio, with a control signal flat, not every such curve was filed as active; the % refers to the signal ratio; note: % of control where 0% means no effect). The following applies: ME-180 (cervical carcinoma) HRE-bla reporter, beta-lactamase ratio, CoCl2, 17 h; activation: hits give high values. The essentials: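 In Opti-MEM containing 0.5% dialyzed FBS and 10 mM HEPES, ME-180 HRE-bla cells received a compound titration and EC50 CoCl2. They were incubated 17 hours, then CCF4-loaded 2.5 hours at room temperature before ratio reading.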

The target in assay [6] is Cytochrome P450 3A4 (Homo sapiens) (UniProt P08684). In words: qHTS Assay for Activators of Cytochrome P450 3A4 (AID 885). Note: potency is the fitted concentration of half-maximal effect; nearly all actives have a fitted effect of over 65% in size. Put shortly:
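Human CYP3A4 (20 nM) with Luciferin-PPXE at 25 uM (its KM) in 200 mM KPO4; 10 min compound preincubation, then NADPH regeneration and 60 min reaction at RT. Luciferin read by luminescence; normalized to 57 uM ketoconazole full inhibition.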

The target in assay [7] is Cytochrome P450 2C19 (Homo sapiens) (UniProt P33261). Briefly: qHTS Assay for Inhibitors and Substrates of Cytochrome P450 2C19 (AID 899). Put shortly:
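NADPH-dependent conversion of Luciferin-H EGE (10uM, at KM) by 5nM enzyme in 50mM KPO4, 60 min at 37C following 10 min compound preincubation. Stopped with luciferin detection buffer; luminescence read after 20 min.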

A number with no mark means an inactive call. Results filed as inconclusive are left out. Active and inactive are the calls of the source. Unless noted, calls come from the whole dose curve; as a rule, active = well fitted curve in the direction sought with a large enough effect; inconclusive = small, poorly fitted or top-dose-only effect, or another doubt; inactive = no such curve, though single readings can be large; an effect the other way counts as inactive or inconclusive.

Sequence of Cytochrome P450 1A2 (Homo sapiens) (P05177 whole entry, looked up): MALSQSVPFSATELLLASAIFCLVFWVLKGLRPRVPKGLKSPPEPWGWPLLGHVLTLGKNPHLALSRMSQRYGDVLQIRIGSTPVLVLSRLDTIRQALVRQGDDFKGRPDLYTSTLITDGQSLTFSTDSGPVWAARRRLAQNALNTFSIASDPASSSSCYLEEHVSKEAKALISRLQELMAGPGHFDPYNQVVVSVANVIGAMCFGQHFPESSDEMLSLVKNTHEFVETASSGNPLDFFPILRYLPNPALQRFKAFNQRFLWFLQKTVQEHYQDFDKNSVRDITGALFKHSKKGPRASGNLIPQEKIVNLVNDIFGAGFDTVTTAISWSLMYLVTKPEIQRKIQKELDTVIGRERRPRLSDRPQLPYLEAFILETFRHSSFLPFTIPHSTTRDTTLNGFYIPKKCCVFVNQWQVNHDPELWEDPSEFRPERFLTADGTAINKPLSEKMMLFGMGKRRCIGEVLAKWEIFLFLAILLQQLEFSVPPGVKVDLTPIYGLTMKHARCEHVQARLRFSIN
Sequence of Cytochrome P450 2C19 (Homo sapiens) (P33261 whole entry, looked up): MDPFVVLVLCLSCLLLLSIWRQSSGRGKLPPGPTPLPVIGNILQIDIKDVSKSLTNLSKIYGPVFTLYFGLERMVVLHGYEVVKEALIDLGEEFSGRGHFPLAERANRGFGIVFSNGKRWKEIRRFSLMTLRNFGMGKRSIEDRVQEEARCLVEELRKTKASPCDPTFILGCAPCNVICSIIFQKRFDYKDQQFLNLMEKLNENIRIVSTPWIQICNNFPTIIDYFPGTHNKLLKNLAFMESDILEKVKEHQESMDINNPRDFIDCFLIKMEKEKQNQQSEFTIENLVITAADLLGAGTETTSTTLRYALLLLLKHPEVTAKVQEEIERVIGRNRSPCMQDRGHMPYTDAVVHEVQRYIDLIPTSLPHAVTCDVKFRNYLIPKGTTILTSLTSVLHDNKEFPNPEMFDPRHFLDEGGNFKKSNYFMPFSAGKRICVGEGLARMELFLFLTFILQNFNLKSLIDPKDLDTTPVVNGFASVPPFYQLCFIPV
Sequence of Cytochrome P450 2C9 (Homo sapiens) (P11712 whole entry, looked up): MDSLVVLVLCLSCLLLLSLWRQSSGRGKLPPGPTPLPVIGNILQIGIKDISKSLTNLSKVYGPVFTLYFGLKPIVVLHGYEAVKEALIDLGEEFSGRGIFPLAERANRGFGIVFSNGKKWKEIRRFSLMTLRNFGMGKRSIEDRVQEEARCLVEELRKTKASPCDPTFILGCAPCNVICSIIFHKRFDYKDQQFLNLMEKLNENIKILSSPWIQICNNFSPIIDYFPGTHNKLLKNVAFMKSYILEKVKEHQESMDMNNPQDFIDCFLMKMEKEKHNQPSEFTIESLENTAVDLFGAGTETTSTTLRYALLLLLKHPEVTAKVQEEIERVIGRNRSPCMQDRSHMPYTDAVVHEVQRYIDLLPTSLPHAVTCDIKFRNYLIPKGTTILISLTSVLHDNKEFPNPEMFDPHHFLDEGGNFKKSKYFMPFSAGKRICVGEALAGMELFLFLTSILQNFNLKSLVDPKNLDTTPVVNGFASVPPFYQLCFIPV
Sequence of Cytochrome P450 2D6 (Homo sapiens) (P10635 whole entry, looked up): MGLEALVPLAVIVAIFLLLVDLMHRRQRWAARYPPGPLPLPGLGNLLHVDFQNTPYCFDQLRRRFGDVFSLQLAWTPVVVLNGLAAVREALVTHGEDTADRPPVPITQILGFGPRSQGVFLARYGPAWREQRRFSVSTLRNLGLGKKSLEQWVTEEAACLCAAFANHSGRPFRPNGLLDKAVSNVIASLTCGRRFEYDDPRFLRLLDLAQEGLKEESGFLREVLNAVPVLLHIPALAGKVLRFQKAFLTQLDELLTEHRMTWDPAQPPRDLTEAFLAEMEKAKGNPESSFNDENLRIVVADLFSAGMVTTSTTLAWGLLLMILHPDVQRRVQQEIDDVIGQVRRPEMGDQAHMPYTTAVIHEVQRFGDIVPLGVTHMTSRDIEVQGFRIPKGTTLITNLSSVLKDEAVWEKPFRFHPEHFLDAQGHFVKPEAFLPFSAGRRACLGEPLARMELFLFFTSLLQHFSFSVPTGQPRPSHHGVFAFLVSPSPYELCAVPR
Sequence of Cytochrome P450 3A4 (Homo sapiens) (P08684 whole entry, looked up): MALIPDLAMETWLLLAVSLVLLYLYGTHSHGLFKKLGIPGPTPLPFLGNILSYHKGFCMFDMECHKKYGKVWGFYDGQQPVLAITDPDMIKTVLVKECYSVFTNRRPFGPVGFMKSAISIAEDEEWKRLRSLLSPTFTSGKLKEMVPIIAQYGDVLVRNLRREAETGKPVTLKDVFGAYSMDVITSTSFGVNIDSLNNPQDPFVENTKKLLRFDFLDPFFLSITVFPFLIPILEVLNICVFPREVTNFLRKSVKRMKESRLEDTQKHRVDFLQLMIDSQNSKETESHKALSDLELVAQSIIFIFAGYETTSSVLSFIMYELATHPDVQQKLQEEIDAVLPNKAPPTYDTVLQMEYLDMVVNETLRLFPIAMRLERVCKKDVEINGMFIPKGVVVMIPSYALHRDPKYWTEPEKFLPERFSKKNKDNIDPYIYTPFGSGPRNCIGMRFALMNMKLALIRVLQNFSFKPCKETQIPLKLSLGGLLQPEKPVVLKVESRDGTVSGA

As for `Cc1cccc(CN2CCN([C@@H](c3ccccc3)c3ccc(Cl)cc3)CC2)c1`, the Potency in assay [1] was 3.16 µM (active); in the assay on 7G8 it was 3.55 µM (active). For the same molecule, the Potency entry (in [2]; in the assay on CP194; in the assay with CP203; in the assay on CP215; in the assay on CP268; in the assay on DFO2036) was “inactive” each time.
For the molecule `Cc1cccc(C)c1NC(=O)[C@H](C)N`, the Potency result (in [3]; in [2]; in the assay on 7G8; with CP265; in the assay on CP335; in the assay with DFO2036) was “inactive” in each case. Moreover, the Potency entry with P94_40 and with TAB109 was “inactive” throughout.
Consider `Cn1nnnc1SCC1=C(C(=O)O)N2C(=O)[C@@H](NC(=O)[C@@H](O)c3ccccc3)[C@@H]2SC1`, for which the Potency result (in assay [2]; in the assay on CP194; in the assay on CP203; in the assay on CP215; with CP265; with CP268) was “inactive” each time. The Potency result in the assay on CP335, in the assay on DIV17, in the assay on GB4, with P94_40, with PC26 and with TAB109 was “inactive” throughout.
As to `NC[C@@H]1O[C@H](O[C@H]2[C@H](O)[C@H](O[C@@H]3O[C@H](CO)[C@@H](O)[C@H](N)[C@@H]3O)[C@@H](N)C[C@H]2N)[C@@H](O)[C@H](O)[C@@H]1O`, the Potency result (in [2]; with 7G8; in the assay with CP194; with CP203; in the assay with CP215; in the assay with CP265) was “inactive” throughout. Besides, the Potency entry in the assay on CP268, in the assay with CP335, with DIV17, in the assay on GB4, with P94_40 and in the assay on PC26 was “inactive” each time. The Potency result with TAB109 was “inactive”.
On to `CCN(CC)CCOC(=O)[C@@H](Cc1cccc2ccccc12)C[C@@H]1CCCO1`, for which the Potency entry (in [2]; in the assay with CP194; in the assay on CP203; in the assay with CP215; in the assay with CP265; with CP268) was “inactive” throughout. Moreover, the Potency result in the assay on CP335, in the assay on DFO2036, in the assay on GB4, with P94_40 and with TAB109 was “inactive” in each case.
In the case of `CO[C@]1(NC(=O)[C@H](C(=O)O)c2ccc(O)cc2)C(=O)N2C(C(=O)O)=C(CSc3nnnn3C)CO[C@H]21`, the Potency entry (in assay [3]; in the assay on 7G8; in the assay on CP194; in the assay with CP203; with CP215; with CP265) was “inactive” in each case. The Potency result in the assay on CP268, in the assay on CP335, in the assay with DIV17, with GB4, with P94_40 and with PC26 was “inactive” each time. The Potency result with TAB109 was “inactive”.
Turning to `CN[C@H]1[C@@H](O)[C@@H](NC)[C@@H]2O[C@@]3(O)C(=O)C[C@@H](C)O[C@H]3O[C@H]2[C@H]1O`, the Potency entry (in [2]; with 7G8; in the assay with CP194; in the assay with CP215; with CP265; with CP268) was “inactive” in each case. Also, the Potency result in the assay with CP335, in the assay on DFO2036, in the assay on DIV17, with GB4, with P94_40 and in the assay with PC26 was “inactive” throughout. In the assay with TAB109, the Potency entry is “inactive”.
As to `CC#C[C@@]1(O)CC[C@H]2[C@@H]3CCC4=CC(=O)CCC4=C3[C@H](c3ccc(N(C)C)cc3)C[C@]21C`, the Potency in assay [4] is 3.98 µM (active).
As for `CCC(=O)OCC(=O)[C@@]1(OC(=O)CC)[C@H](C)C[C@@H]2[C@@H]3[C@H]([C@@H](O)C[C@@]21C)[C@]1(C)C=CC(=O)C=C1C[C@@H]3Cl`, the Potency entry (in assay [2]; with CP194) was “inactive” in each case. Besides, the Potency in the assay on 7G8 is 1 µM (active).
As for `CC(C)(C)NC(=O)[C@@H]1CC[C@@H]2[C@@H]3CC[C@@H]4NC(=O)C=C[C@@]4(C)[C@H]3CC[C@]21C`, the Potency entry in the assay on CP194, in the assay on CP203, with CP215, with CP265, in the assay with CP268 and in the assay on CP335 was “inactive” in each case. Further, the Potency result in the assay on DIV17, with GB4, in the assay on P94_40, in the assay with PC26 and with TAB109 was “inactive” each time.
Take `CCCC(=O)Nc1ccc(OC[C@@H](O)CNC(C)C)c(C(C)=O)c1`: in [2], the Potency entry was “inactive”.
For `C[C@@]12C=CC(=O)C=C1CC[C@H]1[C@H]3CC[C@](O)(C(=O)CO)[C@]3(C)CC(=O)[C@@H]12`, the activation in assay [5] is -13.5%.
As for `CCN(CCCCOC(=O)c1ccc(OC)c(OC)c1)[C@@H](C)Cc1ccc(OC)cc1`, the Potency result (in [2]; with CP215; in the assay on CP268; in the assay with GB4) was “inactive” each time.
In the case of `Cc1ccsc1/C=C\C1=NCCCN1C`, the Potency entry in the assay on 7G8, in the assay with CP194, in the assay with CP203, with CP215, in the assay on CP265 and with CP268 was “inactive” in each case. The Potency result in the assay on DFO2036, in the assay on DIV17, in the assay with GB4, with P94_40, in the assay with PC26 and in the assay on TAB109 was “inactive” in each case.
On to `c1ccc2c(c1)CCC[C@@H]2C1=NCCN1`, for which the Potency result (in assay [2]; with 7G8; with CP194; with CP203; with CP215; in the assay on CP265) was “inactive” in each case. Also, the Potency entry in the assay on CP268, in the assay on CP335, with DFO2036, with DIV17, with GB4 and in the assay on P94_40 was “inactive” throughout. Besides, the Potency result in the assay with PC26 and with TAB109 was “inactive” throughout.
Take `CC(=O)OCC(=O)[C@@]1(OC(C)=O)[C@H](C)C[C@H]2[C@@H]3C[C@H](F)C4=CC(=O)C=C[C@@]4(C)[C@]3(F)[C@H](O)C[C@@]21C`: in assay [6], the Potency is 6.31 µM (active).
Regarding `Clc1ccc([C@H](Cn2ccnc2)OCc2c(Cl)cccc2Cl)c(Cl)c1`, the Potency in the assay with 7G8 is 1.58 µM (active); with CP203, 6.42 µM (active); with CP215 it was 5.73 µM (active); with CP265, 3.16 µM (active); in the assay with DFO2036, 3.55 µM (active); in the assay with DIV17, 4.05 µM (active). Also, the Potency with GB4 was 4.55 µM (active); with P94_40, 3.16 µM (active); in the assay with PC26, 4.55 µM (active); in the assay with TAB109 it was 2.82 µM (active).
As to `CN(C)CCn1nnnc1SCC1=C(C(=O)O)N2C(=O)[C@@H](NC(=O)Cc3csc(N)n3)[C@@H]2SC1`, the Potency entry (in assay [3]; in [2]; with CP194; in the assay on CP203; in the assay on CP215; with CP268) was “inactive” in each case. Besides, the Potency with 7G8 was 3.55 µM (active).
Regarding `C#C[C@]1(O)CC[C@@H]2[C@H]3CCC4=CCCC[C@@H]4[C@@H]3CC[C@@]21C`, the Potency in assay [7] was 3.98 µM (active); in [2], 5.49 µM (active). Besides, the Potency entry in the assay with 7G8, in the assay on CP194, in the assay with CP203, in the assay on CP215, in the assay on CP265 and in the assay with CP268 was “inactive” each time. The Potency result in the assay with CP335, in the assay with DFO2036, in the assay on DIV17, in the assay on GB4, in the assay with P94_40 and with PC26 was “inactive” throughout. The Potency entry in the assay on TAB109 is “inactive”.
